Laboratory results taken from the supplement of paper PMC10849652.
Targets with a hit are over-represented here; the source holds about 7,900 in all. About 0.6% of all pairs of compound and target were hits. Values without a mark were called inactive.

Tests used:
Experiment in all cases: log2 fold change, soluble protein after heating vs DMSO (PISA); higher = thermal stabilisation; K562 cells, 10 uM, 30 min; active = over 0.2 and 3.5 SD of the protein, either way, in both replicates (recomputed)
[1] = compound: NC(=O)Nc1cc(-c2cccc(F)c2)sc1C(=O)N[C@H]1CCCNC1
Method in brief: (§1)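 For each measurement, 10 μM compound was applied for 30 min to K562 cells at 2×10^6 cells/mL. Aliquots were heated for 3 min across 48°C-58°C, pooled, and extracted in PBS with 0.5% NP-40 at 4°C; the supernatant after 21,000xg for 90 min was soluble protein. This was quantified by TMTpro 16plex LC-MS/MS with channel sums equalised, and thermal stability was reported relative to control samples from duplicates, on a log2 fold-change scale.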

[2] = compound: NC(=O)c1cnc(N[C@@H]2CCCC[C@@H]2N)nc1Nc1cccc(-n2nccn2)c1
Method in brief: as §1

[3] = compound: NC1(c2ccc(-c3nc4ccn5c(=O)[nH]nc5c4cc3-c3ccccc3)cc2)CCC1
Method in brief: as §1

entinostat = compound: Nc1ccccc1NC(=O)c1ccc(CNC(=O)OCc2cccnc2)cc1 [entinostat]
Method in brief: as §1

vorinostat = compound: O=C(CCCCCCC(=O)Nc1ccccc1)NO [vorinostat]
Method in brief: as §1

citarinostat = compound: O=C(CCCCCCNC(=O)c1cnc(N(c2ccccc2)c2ccccc2Cl)nc1)NO [citarinostat]
Method in brief: as §1

silmitasertib = compound: O=C(O)c1ccc2c(c1)nc(Nc1cccc(Cl)c1)c1ccncc12 [silmitasertib]
Method in brief: as §1

[4] = compound: O=C1NC(=O)C(c2cnc3ccccn23)=C1c1cn2c3c(cc(F)cc13)CN(C(=O)N1CCCCC1)CC2
Method in brief: as §1

[5] = compound: c1cc(OCCN2CCCCC2)cc(-c2n[nH]c3ccc(-c4nnc[nH]4)cc23)c1
Method in brief: as §1

entospletinib = compound: c1cn2cc(-c3ccc4cn[nH]c4c3)nc(Nc3ccc(N4CCOCC4)cc3)c2n1 [entospletinib]
Method in brief: as §1

[6] = compound: NCC(=O)Nc1ccc(-n2nc(C(F)(F)F)cc2-c2ccc3c(ccc4ccccc43)c2)cc1
Method in brief: as §1

UniProt Q96JM3, sequence (Q96JM3 whole entry, looked up): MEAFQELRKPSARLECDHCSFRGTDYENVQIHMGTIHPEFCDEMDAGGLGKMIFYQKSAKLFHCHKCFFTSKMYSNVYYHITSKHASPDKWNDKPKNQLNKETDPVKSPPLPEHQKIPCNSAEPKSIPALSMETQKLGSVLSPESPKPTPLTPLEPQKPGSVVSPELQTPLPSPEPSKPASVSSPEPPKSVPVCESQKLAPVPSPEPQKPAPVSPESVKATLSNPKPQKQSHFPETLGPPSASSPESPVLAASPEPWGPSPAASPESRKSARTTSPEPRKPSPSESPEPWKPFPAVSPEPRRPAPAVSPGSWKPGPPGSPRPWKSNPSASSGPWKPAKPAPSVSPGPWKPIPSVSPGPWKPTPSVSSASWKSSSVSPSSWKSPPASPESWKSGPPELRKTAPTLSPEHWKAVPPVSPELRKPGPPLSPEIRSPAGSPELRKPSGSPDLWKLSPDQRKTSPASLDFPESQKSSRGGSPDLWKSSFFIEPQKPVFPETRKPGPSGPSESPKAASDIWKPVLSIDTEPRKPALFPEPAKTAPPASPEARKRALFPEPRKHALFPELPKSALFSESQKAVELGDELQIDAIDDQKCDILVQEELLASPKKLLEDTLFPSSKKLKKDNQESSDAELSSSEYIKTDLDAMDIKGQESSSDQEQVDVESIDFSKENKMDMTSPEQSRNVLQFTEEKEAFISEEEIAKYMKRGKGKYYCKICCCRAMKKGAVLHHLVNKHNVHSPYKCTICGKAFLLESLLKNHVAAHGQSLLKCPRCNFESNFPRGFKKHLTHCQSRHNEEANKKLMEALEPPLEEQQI
UniProt Q02224, sequence (Q02224 whole entry, looked up): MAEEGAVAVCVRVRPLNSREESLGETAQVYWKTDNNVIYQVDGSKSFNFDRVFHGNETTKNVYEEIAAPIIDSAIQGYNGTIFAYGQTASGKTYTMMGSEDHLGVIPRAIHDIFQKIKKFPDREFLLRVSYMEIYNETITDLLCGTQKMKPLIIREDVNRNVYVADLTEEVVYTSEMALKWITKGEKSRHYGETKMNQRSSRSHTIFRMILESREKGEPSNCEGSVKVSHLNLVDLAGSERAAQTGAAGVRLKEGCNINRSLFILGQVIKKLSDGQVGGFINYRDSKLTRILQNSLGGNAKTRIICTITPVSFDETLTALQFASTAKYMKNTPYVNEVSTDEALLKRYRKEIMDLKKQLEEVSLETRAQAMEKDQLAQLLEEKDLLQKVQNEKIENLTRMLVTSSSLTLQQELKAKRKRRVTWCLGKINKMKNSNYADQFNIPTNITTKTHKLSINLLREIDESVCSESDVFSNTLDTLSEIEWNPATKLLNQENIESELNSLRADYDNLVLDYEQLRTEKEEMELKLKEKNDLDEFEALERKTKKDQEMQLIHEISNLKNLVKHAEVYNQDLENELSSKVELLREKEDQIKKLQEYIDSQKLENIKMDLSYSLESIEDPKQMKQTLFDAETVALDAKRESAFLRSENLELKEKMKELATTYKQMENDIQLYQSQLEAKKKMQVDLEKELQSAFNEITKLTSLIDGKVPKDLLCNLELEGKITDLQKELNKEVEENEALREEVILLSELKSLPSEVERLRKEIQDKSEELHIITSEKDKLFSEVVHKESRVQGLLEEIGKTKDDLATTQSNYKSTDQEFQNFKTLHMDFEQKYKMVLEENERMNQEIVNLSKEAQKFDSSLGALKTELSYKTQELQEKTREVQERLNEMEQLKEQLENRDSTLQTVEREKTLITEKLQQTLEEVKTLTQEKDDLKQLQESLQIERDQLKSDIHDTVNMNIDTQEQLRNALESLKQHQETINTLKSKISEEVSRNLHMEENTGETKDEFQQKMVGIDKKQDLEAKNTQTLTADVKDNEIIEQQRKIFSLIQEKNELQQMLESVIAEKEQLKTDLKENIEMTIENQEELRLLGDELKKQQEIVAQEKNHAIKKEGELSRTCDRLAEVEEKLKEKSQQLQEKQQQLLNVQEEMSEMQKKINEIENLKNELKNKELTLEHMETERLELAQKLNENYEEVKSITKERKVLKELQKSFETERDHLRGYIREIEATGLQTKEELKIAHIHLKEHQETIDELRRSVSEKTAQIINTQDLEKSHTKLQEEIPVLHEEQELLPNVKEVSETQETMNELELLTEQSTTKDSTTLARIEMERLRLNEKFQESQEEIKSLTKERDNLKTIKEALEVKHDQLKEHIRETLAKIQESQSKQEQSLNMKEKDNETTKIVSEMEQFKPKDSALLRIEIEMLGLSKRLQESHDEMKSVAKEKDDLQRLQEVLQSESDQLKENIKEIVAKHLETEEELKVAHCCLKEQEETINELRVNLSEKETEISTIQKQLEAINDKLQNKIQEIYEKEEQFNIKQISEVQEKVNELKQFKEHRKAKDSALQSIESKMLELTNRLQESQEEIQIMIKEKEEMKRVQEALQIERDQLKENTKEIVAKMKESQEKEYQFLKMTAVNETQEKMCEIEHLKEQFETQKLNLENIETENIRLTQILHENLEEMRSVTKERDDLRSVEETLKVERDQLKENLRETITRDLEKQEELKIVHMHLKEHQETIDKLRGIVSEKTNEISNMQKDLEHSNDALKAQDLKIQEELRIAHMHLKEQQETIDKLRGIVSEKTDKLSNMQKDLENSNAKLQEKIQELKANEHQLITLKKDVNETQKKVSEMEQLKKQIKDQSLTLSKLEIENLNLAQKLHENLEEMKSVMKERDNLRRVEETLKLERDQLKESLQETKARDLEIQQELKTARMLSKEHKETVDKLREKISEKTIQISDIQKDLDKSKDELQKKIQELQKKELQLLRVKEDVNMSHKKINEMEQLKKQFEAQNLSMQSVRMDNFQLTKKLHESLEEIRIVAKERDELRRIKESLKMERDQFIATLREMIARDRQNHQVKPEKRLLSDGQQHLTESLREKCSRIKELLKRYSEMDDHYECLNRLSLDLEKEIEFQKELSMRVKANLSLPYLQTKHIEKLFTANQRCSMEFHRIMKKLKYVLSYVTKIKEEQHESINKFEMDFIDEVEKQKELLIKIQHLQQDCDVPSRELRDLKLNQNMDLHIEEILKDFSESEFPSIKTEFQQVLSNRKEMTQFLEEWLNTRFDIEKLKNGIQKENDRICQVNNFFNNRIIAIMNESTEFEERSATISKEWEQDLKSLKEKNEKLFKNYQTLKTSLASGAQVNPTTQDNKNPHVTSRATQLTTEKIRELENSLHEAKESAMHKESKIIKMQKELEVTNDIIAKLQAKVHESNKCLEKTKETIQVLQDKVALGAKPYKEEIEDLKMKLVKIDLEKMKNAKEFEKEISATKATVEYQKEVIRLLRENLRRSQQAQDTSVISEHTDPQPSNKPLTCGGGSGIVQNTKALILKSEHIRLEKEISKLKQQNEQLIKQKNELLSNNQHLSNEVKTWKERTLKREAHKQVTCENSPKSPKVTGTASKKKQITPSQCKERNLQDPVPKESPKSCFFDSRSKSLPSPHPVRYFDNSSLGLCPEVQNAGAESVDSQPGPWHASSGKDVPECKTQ
UniProt O75503, sequence (O75503 whole entry, looked up): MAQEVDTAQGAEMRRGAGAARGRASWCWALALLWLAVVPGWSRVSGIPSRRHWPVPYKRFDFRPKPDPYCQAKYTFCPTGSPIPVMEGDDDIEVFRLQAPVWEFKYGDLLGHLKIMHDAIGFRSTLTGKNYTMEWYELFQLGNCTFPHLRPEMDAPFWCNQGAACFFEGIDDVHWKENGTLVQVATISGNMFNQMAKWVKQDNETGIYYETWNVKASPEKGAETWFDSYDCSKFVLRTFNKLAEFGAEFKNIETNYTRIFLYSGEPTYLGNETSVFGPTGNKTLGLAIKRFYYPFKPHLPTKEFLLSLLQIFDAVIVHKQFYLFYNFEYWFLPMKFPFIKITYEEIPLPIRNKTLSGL
UniProt Q9NRR8, sequence (Q9NRR8 whole entry, looked up): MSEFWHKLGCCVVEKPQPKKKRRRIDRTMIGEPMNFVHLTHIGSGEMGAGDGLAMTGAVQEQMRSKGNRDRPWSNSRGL
UniProt Q9H9S4, sequence (Q9H9S4 whole entry, looked up): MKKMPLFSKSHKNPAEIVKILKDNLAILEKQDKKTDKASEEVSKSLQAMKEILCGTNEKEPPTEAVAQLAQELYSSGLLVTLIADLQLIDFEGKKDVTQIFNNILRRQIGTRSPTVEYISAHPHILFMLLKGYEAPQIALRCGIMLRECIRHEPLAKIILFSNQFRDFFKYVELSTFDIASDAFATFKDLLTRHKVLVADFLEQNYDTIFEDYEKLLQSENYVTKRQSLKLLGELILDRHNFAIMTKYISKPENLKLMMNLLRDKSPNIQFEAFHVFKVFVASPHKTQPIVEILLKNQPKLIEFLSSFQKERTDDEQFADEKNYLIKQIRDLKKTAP
UniProt O75794, sequence (O75794 whole entry, looked up): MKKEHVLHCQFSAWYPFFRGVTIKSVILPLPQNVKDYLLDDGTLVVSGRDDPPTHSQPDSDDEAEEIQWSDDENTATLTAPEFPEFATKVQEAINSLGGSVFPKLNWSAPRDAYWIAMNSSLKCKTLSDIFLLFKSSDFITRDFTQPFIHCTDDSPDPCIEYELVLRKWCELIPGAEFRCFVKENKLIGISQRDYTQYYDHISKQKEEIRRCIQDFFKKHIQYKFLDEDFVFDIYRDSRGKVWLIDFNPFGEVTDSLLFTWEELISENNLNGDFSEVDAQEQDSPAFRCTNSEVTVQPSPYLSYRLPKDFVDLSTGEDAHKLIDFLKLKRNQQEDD
UniProt O95273, sequence (O95273 whole entry, looked up): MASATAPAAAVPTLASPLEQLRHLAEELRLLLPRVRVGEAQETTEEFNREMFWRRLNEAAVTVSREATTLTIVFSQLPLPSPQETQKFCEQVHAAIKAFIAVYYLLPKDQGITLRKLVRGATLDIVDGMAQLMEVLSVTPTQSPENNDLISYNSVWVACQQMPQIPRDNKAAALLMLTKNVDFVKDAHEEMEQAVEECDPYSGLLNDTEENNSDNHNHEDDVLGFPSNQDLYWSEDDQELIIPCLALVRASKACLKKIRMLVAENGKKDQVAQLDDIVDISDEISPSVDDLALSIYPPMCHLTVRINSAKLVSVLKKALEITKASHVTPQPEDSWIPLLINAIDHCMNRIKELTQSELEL

| Target | log2 fold change [1] | log2 fold change [2] | log2 fold change [3] | log2 fold change (entinostat) | log2 fold change (vorinostat) | log2 fold change (citarinostat) | log2 fold change (silmitasertib) | log2 fold change [4] | log2 fold change [5] | log2 fold change (entospletinib) | log2 fold change [6] |
| --- | --- | --- | --- | --- | --- | --- | --- | --- | --- | --- | --- |
| CHPT1 (UniProt Q8WUD6) | 0 | -0.039 | -0.059 | 0.062 | 0.066 | 0.002 | -0.042 | -0.049 | 0.019 | 0.047 |  |
| CNOT7 (UniProt Q9UIV1) | -0.053 | 0.039 | 0 | 0.091 | 0.152 | -0.12 | 0.12 | 0.032 | -0.089 | 0.122 | 0.028 |
| CHAF1A (UniProt Q13111) | 0.087 | 0.046 | 0.036 | -0.141 | 0.121 | 0.005 | -0.019 | -0.167 | -0.439 (active) | -0.126 |  |
| CCNDBP1 (UniProt O95273) | 0.046 | -0.027 | -0.091 | -0.036 | -0.069 | 0.05 | 0.087 |  | -0.084 | 0.029 | 0.069 |
| CIR1 (UniProt Q86X95) | 0.014 | 0.061 | 0.309 | 0 | -0.056 | 0.06 | 0.105 | 0.067 | 0.024 | 0.024 | 0.018 |
| CENPE (UniProt Q02224) | 0.127 | 0.731 |  | -0.153 | -0.238 |  |  |  |  |  | 0.114 |
| C22orf39 (UniProt Q6P5X5) | 0.093 | -0.036 | -0.106 | 0.037 |  |  | 0.016 | 0.089 |  |  |  |
| CAV2 (UniProt P51636) | -0.251 | -0.041 | 0.027 | -0.088 | 0.147 |  | 0.106 |  |  |  |  |
| CSNK2A1 (UniProt P68400) | -0.062 | 0.014 | 0.007 | -0.015 | 0.046 | -0.013 |  | -0.027 | -0.045 | 0.113 | 0.05 |
| CRTC2 (UniProt Q53ET0) | -0.814 (active) | -0.001 | -0.13 | 0.004 |  | -0.099 | 0.092 | -0.125 | -0.143 | -0.038 | 0.038 |
| COG2 (UniProt Q14746) | -0.07 | -0.513 | -0.487 | 0.138 |  | 0.101 | 0.248 | -0.031 | 0.34 | -0.103 |  |
| CDK5RAP3 isoform 4 (UniProt Q96JB5) | -0.025 | -0.029 | -0.092 | 0.056 | 0.04 | 0.065 | -0.004 | -0.04 | 0.019 | -0.057 | -0.097 |
| CCNT2 (UniProt O60583) | -0.045 | 0.042 | 0.054 | 0.076 | 0.223 | 0.06 | -0.06 | -0.032 | -0.089 | -0.05 |  |
| CCNH (UniProt P51946) | -0.043 | -0.009 | 0.024 | -0.006 | -0.028 | 0.015 | 0.02 | -0.083 | -0.027 | -0.019 | -0.02 |
| CHST10 (UniProt O43529) | 0.059 | 0.023 | -0.142 | 0.048 | 0.015 |  | -0.059 | -0.032 |  |  |  |
| CEP128 (UniProt Q6ZU80) | -0.182 | -0.029 | 0.095 | -0.112 |  | -0.087 | -0.191 |  | -0.068 | -0.064 | -0.234 |
| CDC42SE1 (UniProt Q9NRR8) | -0.244 | 0.055 | -0.065 | -0.042 |  | -0.048 | 0.128 | -0.065 | -0.103 | 0.141 | -0.002 |
| C19orf54 (UniProt Q5BKX5) | 0.098 | 0.004 |  | -0.111 | -0.064 | -0.09 |  | -0.05 | -0.121 | 0.17 | 0.086 |
| CLPTM1L (UniProt G5E9Z2) | 0.139 | 0.237 | -0.175 | -0.012 | 0.022 |  | -0.05 | 0.445 |  |  | -0.028 |
| CAMK2G isoform 6 (UniProt Q13555) | -0.306 | -0.033 | 0.038 | 0.119 | 0.119 | -0.02 | 0.158 | 0.177 | -0.053 | 0.131 | 0.057 |
| CDC123 (UniProt O75794) | -0.029 | 0.045 | -0.077 | 0.026 | 0.032 | 0.045 | -0.048 | 0.011 | -0.056 | -0.081 | -0.01 |
| CDK1 (UniProt P06493) | -0.036 | 0.004 | -0.068 | 0 | 0.05 | 0.051 |  | -0.079 | -0.032 | -0.024 | -0.047 |
| C9orf72 (UniProt Q96LT7) | 0.028 | -0.041 | -0.148 | -0.011 | 0.232 |  | -0.067 | -0.011 |  |  | -0.009 |
| CAB39L (UniProt Q9H9S4) | 0.035 | 0.083 |  | -0.016 | -0.197 | -0.093 |  | -0.043 | -0.101 | 0.154 | -0.162 |
| CASP9 (UniProt P55211) | 0.059 | -0.234 |  | -0.098 | 0.045 | 0.05 |  | -0.057 | 0.054 | -0.211 | -0.111 |
| CLN5 (UniProt O75503) | -0.133 | -0.41 | -0.858 (active) | 0.02 | -0.087 |  | 0.192 | -0.014 |  |  |  |
| CCNC (UniProt P24863) | -0.032 | -0.105 | -0.017 | 0.04 | -0.039 |  | 0.183 | 0.039 |  |  | -0.033 |
| CHAMP1 (UniProt Q96JM3) | -0.034 | -0.136 | 0.007 | 0.001 | 0.137 | -0.007 | -0.02 | -0.051 | -0.078 | 0.002 | -0.031 |
